Our source for the Potency and max activation values is PubChem BioAssay (Tox21).

A number with no mark means an inactive call. Results filed as inconclusive are left out. Calls of active or inactive are those of the source. Calls follow the shape of the dose curve; as a rule, active = well fitted curve in the direction sought with a large enough effect in the repeat runs; inconclusive = weak or mixed curves; inactive = no such curve, though single readings can be large; an effect the other way counts as inactive or inconclusive.

The nature of test [1]: Caspase-3/7 induction in CHO-K1 cells by small molecules, qHTS cell viability counter screen (AID 1346979). Also: nearly all actives have a fitted effect of over 35% in size. Also: potency is read from the fitted curve at half-maximal effect. Particulars: CellTiter-Fluor fluorescence, 17 h; series mostly up to 92.4 µM. The gist of the method:
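Wild-type CHO-K1 cells (1,500/well) treated with compound after 5 h plating; after 16 h at 37C, viability read as CellTiter-Fluor fluorescence following 1 h reagent incubation, in the same wells as the caspase read.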

In test [2] the target is Nuclear receptor subfamily 1 group I member 2 (Homo sapiens) (UniProt O75469). Kind of test: Human pregnane X receptor (PXR) small molecule agonists, qHTS assay (AID 1346982). Also: nearly all actives have a fitted effect of over 35% in size. Also: potency is read from the fitted curve at half-maximal effect. The conditions noted are these: PXR-Luc HepG2, CYP3A4 luciferase reporter, 24 h; series mostly up to 92.4 µM. A digest of the protocol: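 Compound-induced hPXR transactivation of a CYP3A4 luciferase reporter was scored in HepG2 PXR-Luc cells over 24 hr at 37 C, 5% CO2, by luminescence.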

The target in test [3] is Nuclear receptor subfamily 1 group I member 2 (Rattus norvegicus) (UniProt Q9R1A7). Kind of test: Rat pregnane X receptor (rPXR) activation by small molecules, qHTS assay (AID 1346983). Also: nearly all actives have a fitted effect of over 20% in size. Also: potency is read from the fitted curve at half-maximal effect. The conditions noted are these: rPXR luciferase reporter cells, One-Glo luminescence, 24 h; max activation: hits give high values. The gist of the method: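 Cell-based rPXR activation assay: rPXR cells, 2,000 per well, rested 5hr at 37 C, then exposed to compounds in DMSO for 24 hr at 37 C. Luciferase activity read by One-Glo luminescence after 30 min at room temperature.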

The target in test [4] is Nuclear receptor subfamily 1 group I member 2 (Homo sapiens) (UniProt O75469). Kind of test: CYP3A4 induction through human pregnane X receptor (PXR) by small molecules, qHTS assay (AID 1346984). Also: nearly all actives have a fitted effect of over 40% in size. Also: potency is read from the fitted curve at half-maximal effect. The conditions noted are these: DPX-2 HepG2 PXR, CYP3A4-luciferin luminescence, 24 h; series mostly up to 46.1 µM. The gist of the method: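 Readings come from a luciferase reporter: DPX-2 cells, which are HepG2 cotransfected with PXR and a CYP3A4-promoter construct, were exposed to test compounds for 24 h at 37C before One-Glo detection.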

The target is the same in test [5]. The experiment in a line: Human pregnane X receptor (PXR) activation by small molecules, qHTS assay (AID 1346985). Also: nearly all actives have a fitted effect of over 40% in size. Particulars: DPX-2 HepG2 CYP3A4-luciferase, 24 h; series mostly up to 38.3 µM. A digest of the protocol:
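DPX-2 cells (HepG2 co-transfected with a PXR response element and a CYP3A4-promoter luciferase construct) were seeded at 2,000 per well, rested 5 hr at 37C, then exposed to DMSO-dissolved compounds for 24 hr. Activation was read as luciferase luminescence.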

Test [6] has as its target Cytochrome P450 2D6 (Homo sapiens) (UniProt P10635). The experiment in a line: Cytochrome P450 Family 2 Subfamily D Member 6 (CYP2D6) small molecule antagonists: luciferase reporter qHTS assay (AID 1671196). Also: nearly all actives have a fitted effect of over 50% in size. Also: potency is read from the fitted curve at half-maximal effect. Particulars: P450-Glo CYP2D6 enzyme assay, luciferin luminescence, 1 h; series mostly up to 115 µM. The gist of the method:
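Each well received CYP2D6 with its proluciferin substrate and chemical, sat 10 min, then got NADPH regeneration solution for 1 h at room temperature. Luminescence in RLU served as the activity measure.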

Test [7] deals with Cytochrome P450 2C9 (Homo sapiens) (UniProt P11712). The experiment in a line: Cytochrome P450 Family 2 Subfamily C Member 9 (CYP2C9) small molecule antagonists: luciferase reporter qHTS assay (AID 1671198). Also: nearly all actives have a fitted effect of over 50% in size. Also: potency is read from the fitted curve at half-maximal effect. The conditions noted are these: P450-Glo CYP2C9 enzyme assay, luciferin luminescence; series mostly up to 115 µM. A digest of the protocol: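 P450-Glo proluciferin substrate with CYP2C9 enzyme; 10 min RT preincubation, then NADPH regeneration 1 h at 37C; luciferin detection reagent 20 min RT, luminescence in relative luminescence units.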

The target in test [8] is Cytochrome P450 1A2 (Homo sapiens) (UniProt P05177). The experiment in a line: Cytochrome P450 Family 1 Subfamily A Member 2 (CYP1A2) small molecule antagonists: luciferase reporter qHTS assay (AID 1671199). Also: nearly all actives have a fitted effect of over 50% in size. Also: potency is read from the fitted curve at half-maximal effect. The conditions noted are these: P450-Glo CYP1A2 enzyme, luciferin luminescence, 1 h; series mostly up to 115 µM. The gist of the method:
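Enzymatic CYP1A2 assay, human, luminescent: 10 min compound–enzyme–substrate preincubation, 1 h NADPH-dependent turnover, 20 min detection step, room temperature throughout. Reduced light indicates lower CYP1A2 activity.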

The target in test [9] is Cytochrome P450 3A4 (Homo sapiens) (UniProt P08684). The experiment in a line: Cytochrome P450 Family 3 Subfamily A Member 4 (CYP3A4) small molecule antagonists: luciferase reporter qHTS assay (AID 1671201). Also: nearly all actives have a fitted effect of over 50% in size. Also: potency is read from the fitted curve at half-maximal effect. The conditions noted are these: P450-Glo CYP3A4 enzyme, luciferin luminescence, 1 h; series mostly up to 115 µM. The gist of the method: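 P450-Glo CYP3A4 luminescent assay: compounds preincubated 10 min at room temperature with enzyme and proluciferin substrate, NADPH regeneration added, 1 h room-temperature reaction, stopped with luciferin detection reagent; luminescence read after 20 min. Ketoconazole positive control.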

Test [10] is described as follows: Caspase-3/7 induction in HepG2 cells by small molecules, qHTS cell viability counter screen (AID 1346981). Also: nearly all actives have a fitted effect of over 30% in size. Also: potency is read from the fitted curve at half-maximal effect. Particulars: CellTiter-Fluor fluorescence, 17 h; series mostly up to 92.4 µM. The gist of the method:
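Viability determined by CellTiter-Fluor fluorescence in HepG2 wells also used for the luminescent Caspase-Glo 3/7 read. Compounds were present for 16 hr at 37 C, 5% CO2 before reagent addition.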

The target in test [11] is Cytochrome P450 2C19 (Homo sapiens) (UniProt P33261). Kind of test: Cytochrome P450 Family 2 Subfamily C Member 19 (CYP2C19) small molecule antagonists: luciferase reporter qHTS assay (AID 1671197). Also: nearly all actives have a fitted effect of over 65% in size. Also: potency is read from the fitted curve at half-maximal effect. Particulars: P450-Glo CYP2C19 enzyme, luciferin luminescence, 1 h; series mostly up to 115 µM. The gist of the method:
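Light output is proportional to CYP2C19 activity: proluciferin substrate is converted to luciferin, then detected by a luciferin detection reagent that also stops the 1 h, 37C NADPH-driven reaction. Ketoconazole serves as positive control.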

In test [12] the target is Voltage-gated inwardly rectifying potassium channel KCNH2 (Homo sapiens) (UniProt Q12809). Kind of test: Human Ether-a-go-go-Related Gene (hERG) channel small molecule antagonists: fluorescence cell-based qHTS assay (AID 1671200). Also: nearly all actives have a fitted effect of over 50% in size. Also: potency is read from the fitted curve at half-maximal effect. Particulars: hERG-U2OS cells, FluxOR thallium flux fluorescence; series mostly up to 76.8 µM. The gist of the method: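 hERG-U2OS cells plated overnight at 37 C, loaded with FluxOR II dye 1 h at RT in dark; after 10 min, thallium stimulus added. Fluorescence (480/540 nm) read kinetically for 2 min at 1 s intervals.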

A short description of test [13]: Caspase-3/7 induction in CHO-K1 cells by small molecules, qHTS assay (AID 1346980). Also: nearly all actives have a fitted effect of over 15% in size. The conditions noted are these: CHO-K1 caspase-3/7 induction, Caspase-Glo luminescence, 17 h; series mostly up to 92.4 µM. A digest of the protocol: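 Wild-type CHO-K1 cells exposed to compounds for 17hr at 37 C, 5% CO2. Caspase-3/7 activity then measured by Caspase-Glo 3/7 luminescence after 30min at room temperature.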
% is scaled to controls: 0 for no effect and ±100 for the full control effect.

Chain of Voltage-gated inwardly rectifying potassium channel KCNH2 (Homo sapiens) (Q12809 whole entry, looked up): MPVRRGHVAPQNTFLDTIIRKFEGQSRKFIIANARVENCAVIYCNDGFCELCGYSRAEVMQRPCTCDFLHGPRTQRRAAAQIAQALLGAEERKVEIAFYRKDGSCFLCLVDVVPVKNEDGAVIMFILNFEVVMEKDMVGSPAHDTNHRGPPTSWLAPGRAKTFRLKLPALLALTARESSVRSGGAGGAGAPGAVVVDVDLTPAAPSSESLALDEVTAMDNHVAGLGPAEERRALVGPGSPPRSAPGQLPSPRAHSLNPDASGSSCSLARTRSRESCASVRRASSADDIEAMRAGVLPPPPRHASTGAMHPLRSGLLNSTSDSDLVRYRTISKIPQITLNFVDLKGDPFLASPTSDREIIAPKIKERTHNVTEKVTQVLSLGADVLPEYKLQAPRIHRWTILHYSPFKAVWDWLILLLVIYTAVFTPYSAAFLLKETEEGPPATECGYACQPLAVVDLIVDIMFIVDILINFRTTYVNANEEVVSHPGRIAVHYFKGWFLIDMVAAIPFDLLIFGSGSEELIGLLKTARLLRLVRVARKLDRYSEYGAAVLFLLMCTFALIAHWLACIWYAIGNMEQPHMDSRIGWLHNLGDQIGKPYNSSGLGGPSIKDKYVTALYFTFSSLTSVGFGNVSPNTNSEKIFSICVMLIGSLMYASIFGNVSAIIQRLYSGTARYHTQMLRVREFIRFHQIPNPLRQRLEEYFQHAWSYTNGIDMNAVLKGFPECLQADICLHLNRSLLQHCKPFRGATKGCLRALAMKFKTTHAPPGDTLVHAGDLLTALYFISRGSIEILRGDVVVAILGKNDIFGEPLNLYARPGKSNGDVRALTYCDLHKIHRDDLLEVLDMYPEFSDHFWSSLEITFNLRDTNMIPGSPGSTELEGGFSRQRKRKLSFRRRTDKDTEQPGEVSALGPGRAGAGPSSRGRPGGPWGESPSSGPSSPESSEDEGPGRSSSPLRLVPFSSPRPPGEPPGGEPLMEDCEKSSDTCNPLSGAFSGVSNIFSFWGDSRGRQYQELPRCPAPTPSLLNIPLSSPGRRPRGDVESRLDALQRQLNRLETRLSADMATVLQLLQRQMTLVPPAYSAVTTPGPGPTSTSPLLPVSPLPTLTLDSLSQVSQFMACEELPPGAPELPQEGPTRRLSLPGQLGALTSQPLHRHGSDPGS
Chain of Cytochrome P450 1A2 (Homo sapiens) (P05177 whole entry, looked up): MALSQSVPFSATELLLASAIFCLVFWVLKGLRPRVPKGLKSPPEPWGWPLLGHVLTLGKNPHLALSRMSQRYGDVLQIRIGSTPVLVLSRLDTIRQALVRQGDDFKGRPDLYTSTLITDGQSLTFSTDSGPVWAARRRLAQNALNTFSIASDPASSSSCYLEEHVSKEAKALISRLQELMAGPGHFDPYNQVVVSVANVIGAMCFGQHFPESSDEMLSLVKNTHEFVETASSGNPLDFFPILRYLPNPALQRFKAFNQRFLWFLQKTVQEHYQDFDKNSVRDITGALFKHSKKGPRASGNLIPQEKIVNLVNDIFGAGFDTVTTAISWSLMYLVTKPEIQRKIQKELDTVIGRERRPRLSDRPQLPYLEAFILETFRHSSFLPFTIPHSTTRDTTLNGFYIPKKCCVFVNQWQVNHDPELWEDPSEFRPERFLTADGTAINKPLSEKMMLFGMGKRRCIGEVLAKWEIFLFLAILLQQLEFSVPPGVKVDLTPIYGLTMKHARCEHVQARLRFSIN
Chain of Cytochrome P450 2C19 (Homo sapiens) (P33261 whole entry, looked up): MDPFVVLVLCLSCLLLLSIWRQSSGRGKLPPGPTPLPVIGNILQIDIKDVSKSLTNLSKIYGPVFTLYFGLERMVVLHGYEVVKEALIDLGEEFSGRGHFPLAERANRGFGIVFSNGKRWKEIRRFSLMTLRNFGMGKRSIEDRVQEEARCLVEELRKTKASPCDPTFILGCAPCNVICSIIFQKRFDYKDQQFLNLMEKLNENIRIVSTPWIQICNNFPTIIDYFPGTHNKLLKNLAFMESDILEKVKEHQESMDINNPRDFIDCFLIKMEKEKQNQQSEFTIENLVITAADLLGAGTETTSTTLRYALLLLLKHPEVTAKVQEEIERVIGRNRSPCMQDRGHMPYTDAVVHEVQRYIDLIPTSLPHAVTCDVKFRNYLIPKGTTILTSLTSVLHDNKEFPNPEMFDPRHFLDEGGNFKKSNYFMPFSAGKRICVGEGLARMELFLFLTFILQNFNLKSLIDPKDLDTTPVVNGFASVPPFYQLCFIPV
Chain of Nuclear receptor subfamily 1 group I member 2 (Homo sapiens) (O75469 whole entry, looked up): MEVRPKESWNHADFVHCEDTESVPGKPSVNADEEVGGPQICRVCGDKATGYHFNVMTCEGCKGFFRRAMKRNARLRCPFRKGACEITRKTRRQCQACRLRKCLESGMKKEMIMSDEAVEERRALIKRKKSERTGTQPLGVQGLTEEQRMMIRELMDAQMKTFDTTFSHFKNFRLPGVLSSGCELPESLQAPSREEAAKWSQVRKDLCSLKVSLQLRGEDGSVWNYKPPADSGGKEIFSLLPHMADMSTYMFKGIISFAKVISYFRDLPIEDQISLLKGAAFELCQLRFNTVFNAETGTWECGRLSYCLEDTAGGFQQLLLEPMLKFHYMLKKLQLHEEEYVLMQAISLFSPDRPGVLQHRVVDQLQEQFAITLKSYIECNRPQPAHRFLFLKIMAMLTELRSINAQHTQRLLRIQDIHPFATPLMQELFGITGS
Chain of Cytochrome P450 3A4 (Homo sapiens) (P08684 whole entry, looked up): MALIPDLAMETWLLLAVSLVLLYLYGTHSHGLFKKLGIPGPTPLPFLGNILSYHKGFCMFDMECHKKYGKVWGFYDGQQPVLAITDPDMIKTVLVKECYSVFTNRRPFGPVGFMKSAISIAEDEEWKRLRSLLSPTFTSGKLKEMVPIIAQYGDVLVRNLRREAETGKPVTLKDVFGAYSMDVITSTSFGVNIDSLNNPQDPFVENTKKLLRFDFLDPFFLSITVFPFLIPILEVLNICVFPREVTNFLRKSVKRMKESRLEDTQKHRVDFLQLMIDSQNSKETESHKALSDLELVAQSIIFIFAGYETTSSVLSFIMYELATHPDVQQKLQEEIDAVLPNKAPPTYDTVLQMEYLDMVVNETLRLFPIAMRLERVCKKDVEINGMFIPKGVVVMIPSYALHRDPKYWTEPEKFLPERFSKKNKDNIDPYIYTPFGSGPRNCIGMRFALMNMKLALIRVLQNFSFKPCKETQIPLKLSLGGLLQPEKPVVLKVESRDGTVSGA
Chain of Cytochrome P450 2C9 (Homo sapiens) (P11712 whole entry, looked up): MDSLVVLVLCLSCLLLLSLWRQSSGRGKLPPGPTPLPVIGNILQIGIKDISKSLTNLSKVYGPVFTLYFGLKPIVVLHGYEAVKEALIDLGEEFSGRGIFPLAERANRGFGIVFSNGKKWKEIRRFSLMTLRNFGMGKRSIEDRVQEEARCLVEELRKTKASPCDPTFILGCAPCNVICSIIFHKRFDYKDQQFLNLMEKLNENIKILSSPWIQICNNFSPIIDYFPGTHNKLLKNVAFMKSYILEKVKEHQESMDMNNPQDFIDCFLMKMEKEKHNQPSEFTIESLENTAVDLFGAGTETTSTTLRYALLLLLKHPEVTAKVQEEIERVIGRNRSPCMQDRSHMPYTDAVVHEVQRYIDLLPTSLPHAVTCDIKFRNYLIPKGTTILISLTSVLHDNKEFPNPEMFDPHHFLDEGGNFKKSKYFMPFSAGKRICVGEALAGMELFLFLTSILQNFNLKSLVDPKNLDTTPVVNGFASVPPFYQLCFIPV
Chain of Cytochrome P450 2D6 (Homo sapiens) (P10635 whole entry, looked up): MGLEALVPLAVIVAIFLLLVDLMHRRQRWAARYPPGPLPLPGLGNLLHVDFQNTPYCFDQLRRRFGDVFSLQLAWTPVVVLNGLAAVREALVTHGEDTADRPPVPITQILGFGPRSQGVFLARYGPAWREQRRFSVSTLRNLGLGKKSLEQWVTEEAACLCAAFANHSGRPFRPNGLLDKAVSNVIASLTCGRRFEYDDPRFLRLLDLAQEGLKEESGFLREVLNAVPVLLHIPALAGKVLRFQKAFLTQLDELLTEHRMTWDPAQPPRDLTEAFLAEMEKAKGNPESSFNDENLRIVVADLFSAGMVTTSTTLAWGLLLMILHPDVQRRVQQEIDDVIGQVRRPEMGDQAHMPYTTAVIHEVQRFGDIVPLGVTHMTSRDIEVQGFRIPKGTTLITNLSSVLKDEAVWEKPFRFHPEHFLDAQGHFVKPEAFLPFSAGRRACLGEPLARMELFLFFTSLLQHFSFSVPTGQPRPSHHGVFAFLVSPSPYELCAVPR
Chain of Nuclear receptor subfamily 1 group I member 2 (Rattus norvegicus) (Q9R1A7 whole entry, looked up): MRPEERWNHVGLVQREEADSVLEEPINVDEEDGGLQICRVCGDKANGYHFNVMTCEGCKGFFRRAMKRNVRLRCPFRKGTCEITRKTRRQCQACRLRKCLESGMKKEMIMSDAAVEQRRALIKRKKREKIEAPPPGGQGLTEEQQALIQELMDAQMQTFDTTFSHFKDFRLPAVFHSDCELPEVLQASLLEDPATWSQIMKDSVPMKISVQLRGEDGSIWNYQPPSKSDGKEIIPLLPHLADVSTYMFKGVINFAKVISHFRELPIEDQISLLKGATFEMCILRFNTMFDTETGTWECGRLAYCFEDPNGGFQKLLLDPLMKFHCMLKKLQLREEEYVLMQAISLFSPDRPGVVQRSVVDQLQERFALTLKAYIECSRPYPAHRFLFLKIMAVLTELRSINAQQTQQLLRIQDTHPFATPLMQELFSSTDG

`O=C1OC(OC(=O)c2cccnc2Nc2cccc(C(F)(F)F)c2)c2ccccc21` (configuration not stated): the Potency result in test [1], in test [2], in [4], in [5], in test [6] and in test [9] was “inactive” in each case. Further, the max activation in test [3] was -3.51%. The results for the Potency in [7] and in test [8] were 6.17 µM (active) and 9.77 µM (active), respectively.
In the case of `Cc1c(-c2ccc(O)cc2)n(Cc2ccc(OCCN3CCCCCC3)cc2)c2ccc(O)cc12`, the Potency in test [1] is 29.8 µM (active); in test [10], 29.8 µM (active); in [2], 9.44 µM (active). In addition, in test [8], the Potency entry was “inactive”.
Take `CCCCOCC`: the Potency result in test [10], in test [2], in [6], in test [11], in test [7] and in [8] was “inactive” throughout. Further, the Potency result in test [12] was “inactive”.
As for `Cc1cccc(C)c1NC(=O)CN1CCN(CCCC(c2ccc(F)cc2)c2ccc(F)cc2)CC1`, the Potency in [1] was 29.8 µM (active); in [10] it was 21.1 µM (active); in test [6] it was 2.45 µM (active); in test [11] it was 43.6 µM (active). In test [3], the max activation is 3.4%. Besides, the Potency result in [4], in test [5], in test [8] and in test [9] was “inactive” throughout.
For the compound `C/C=C/C(=O)Oc1c(CCCCCC(C)C)cc([N+](=O)[O-])cc1[N+](=O)[O-]`, the Potency in [1] was 15.4 µM (active); in test [10], 27.3 µM (active); in test [11], 35.6 µM (active); in [7], 2.52 µM (active); in test [8] it was 25.2 µM (active); in test [12], 21.9 µM (active). In addition, the Potency entry in test [6] is “inactive”.
With `CCN(CC)CCOc1ccc(C(O)(Cc2ccc(Cl)cc2)c2ccc(C)cc2)cc1` (configuration not stated), the Potency in test [1] is 26.6 µM (active); in [2] it was 9.44 µM (active); in test [11], 38.9 µM (active); in test [7], 38.9 µM (active); in test [12], 1.34 µM (active). Also, the max activation in [3] is -4.47%. Also, the Potency result in [6] and in test [8] was “inactive” in each case.
As for `CCc1ccc(C)nc1`, the Potency entry in test [13], in test [10], in [2], in [6], in test [11] and in [7] was “inactive” in each case. Besides, the Potency entry in [8], in test [12] and in test [9] was “inactive” in each case.
Take `NC(=O)C(=O)N/N=C/c1ccc([N+](=O)[O-])o1`: the Potency entry in test [13], in test [10], in test [4], in [5], in [6] and in [11] was “inactive” each time. Moreover, the Potency result in test [8], in test [12] and in test [9] was “inactive” each time. For the same compound, the max activation in test [3] was -0.701%.
With `O[C@@H](c1cc(C(F)(F)F)nc2c(C(F)(F)F)cccc12)[C@H]1CCCCN1`, in [1], the Potency is 26.6 µM (active). In addition, the Potency entry in [2], in test [5] and in [7] was “inactive” in each case. Moreover, the max activation in test [3] was -16.9%.
On to `N#CSCSc1nc2ccccc2s1`, for which the Potency in test [1] is 17.2 µM (active); in [6] it was 10 µM (active); in test [11] it was 39.9 µM (active); in [7] it was 31.7 µM (active); in [8], 5.64 µM (active). The Potency entry in test [12] and in test [9] was “inactive” in each case.
With `COC(=O)C1=C(C)NC(C)=C(C(=O)OCCCN2CCC(c3ccccc3)(c3ccccc3)CC2)C1c1cccc([N+](=O)[O-])c1` (configuration not stated), the Potency in test [10] is 29.8 µM (active); in test [3], 5.01 µM (active); in test [12], 1.51 µM (active).
As for `CC(C)(c1cc(Br)c(OCCO)c(Br)c1)c1cc(Br)c(OCCO)c(Br)c1`, the Potency result in test [13] is “inactive”. In addition, the Potency in test [2] is 4.75 µM (active); in test [11], 6.94 µM (active); in [7] it was 4.38 µM (active); in test [8], 27.6 µM (active); in [9], 49.2 µM (active).
On to `C[C@@H]1CC[C@H]2C(C)(C)[C@H]3C[C@@]12CC[C@@]3(C)O`, for which the Potency result in test [13], in [10] and in test [2] was “inactive” throughout.
On to `Cc1c(C)n(Cc2ccccc2)c2ccc(C(=O)OCCN(C)C)cc12`, for which, in test [13], the Potency entry was “inactive”. Besides, the Potency in test [2] is 7.5 µM (active); in test [4] it was 3.98 µM (active); in [11], 15.5 µM (active); in test [7], 15.5 µM (active); in [8], 10.2 µM (active); in [12], 10.7 µM (active). Further, in test [3], the max activation is 1.71%.
For `CCCCCCCCCC(=O)N(C)C`, the Potency result in [13], in [10], in test [6] and in [12] was “inactive” throughout. In addition, the Potency in test [11] is 36.1 µM (active); in [7], 40.5 µM (active); in test [8], 36.1 µM (active).
For `CNCC[C@H](Oc1cccc2ccccc12)c1cccs1`, the Potency result in test [13] was “inactive”. The max activation in test [3] is -8.93%.
Regarding `CC(C)(C)c1cc(/C=C2\SC(=N)NC2=O)cc(C(C)(C)C)c1O`, the Potency result in test [13] and in test [12] was “inactive” in each case. The Potency was 30.6 µM (active) in [2]; 39.9 µM (active) in [6]; 20 µM (active) in test [11]; 1.78 µM (active) in test [7]; 11.2 µM (active) in test [9].
`O=C1NCCN1CCN1CCC(c2cn(-c3ccc(F)cc3)c3ccc(Cl)cc23)CC1`: the figures for the Potency in test [1], in [10] and in test [6] were 26.6 µM (active), 29.8 µM (active) and 4.36 µM (active), respectively. For the same compound, the Potency result in [11], in [7] and in test [8] was “inactive” each time.
